Results filed as inconclusive are left out. Calls of active or inactive are those of the source. The call rests on the fitted dose curve; in most records, active means well fitted curve in the direction sought with a large enough effect; inconclusive means small, poorly fitted or top-dose-only effect, or another doubt; inactive means no such curve, though single readings can be large; an effect the other way counts as inactive or inconclusive.
Assays:
[1] = target: Cellular tumor antigen p53 (Homo sapiens) (UniProt P04637); assay: Primary qHTS for small molecule compounds that upregulate eGFP-tagged delta133p53alpha (in N-terminal) cells. (AID 2060322); conditions: NCI-H358 eGFP-delta133p53alpha fluorescence, 24 h; activation: hits give high values;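 further: cells pre-induced with doxycycline then dosed without doxycycline; 0% = DMSO vehicle and 100% = reference activator; nearly all actives have a fitted effect of over 75% in size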
Procedure, shortened: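 NCI-H358 cells pre-induced 24 h with 10 ng/ml doxycycline for eGFP-delta133p53alpha, plated dox-free and exposed 24 h at 37C to titrated compounds. Fixed, Hoechst-stained; gated GFP peak intensity by laser scanning cytometry, normalized to DMSO (0%) and 57.5 uM 5-azacytidine (100%).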

[2] = target: Aldehyde dehydrogenase, mitochondrial (Homo sapiens) (UniProt P05091); assay: qHTS for Inhibitors of the Aldehyde Dehydrogenase Family (ALDH2) Primary screen (AID 2061308); conditions: ALDH2 enzyme inhibition qHTS, 1536-well; series mostly up to 56 µM;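 further: plate controls were vehicle for no effect and reference inhibitor for full effect; nearly all actives have a fitted effect of over 55% in size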
[3] = target: Retinaldehyde dehydrogenase 3 (Homo sapiens) (UniProt P47895); assay: qHTS for Inhibitors of the Aldehyde Dehydrogenase Family (ALDH1A3) Primary screen (AID 2061315); conditions: ALDH inhibition qHTS; series mostly up to 56 µM;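 further: plate controls were DMSO vehicle for no effect and reference inhibitor for full effect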

Cellular tumor antigen p53 (Homo sapiens), sequence (P04637 whole entry, looked up): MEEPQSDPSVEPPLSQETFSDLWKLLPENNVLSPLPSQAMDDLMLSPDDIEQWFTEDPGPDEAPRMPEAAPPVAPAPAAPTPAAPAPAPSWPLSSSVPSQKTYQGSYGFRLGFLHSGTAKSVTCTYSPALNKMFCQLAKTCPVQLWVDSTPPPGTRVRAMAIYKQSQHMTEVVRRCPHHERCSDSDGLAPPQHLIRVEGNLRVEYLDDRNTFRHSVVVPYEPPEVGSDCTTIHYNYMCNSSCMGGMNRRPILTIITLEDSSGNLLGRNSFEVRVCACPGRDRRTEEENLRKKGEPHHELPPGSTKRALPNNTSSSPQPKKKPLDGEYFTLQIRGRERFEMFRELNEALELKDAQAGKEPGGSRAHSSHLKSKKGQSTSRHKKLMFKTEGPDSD

CC1(CO)CCCC2(C)C3COC(=O)C3=CC(O)C12 (centres undefined)
inactive: activation [1] -8.04% | Potency [2] | Potency [3]

COc1ccc(CN2CCN(CCCSc3cc(C(C)(C)C)c(O)c(C(C)(C)C)c3)CC2)c(OC)c1OC
inactive: activation [1] 16.3% | Potency [2] | Potency [3]

COc1cc(C)c(C(=O)NC2C(C)OC(OC3CCC(C)C4C3C=C(C)C3/C(C)=C\CC/C(C)=C/C5(C)C=C(C(=O)O)C(C)CC56OC(=O)/C(=C(\O)C34C)C6=O)C(O)C2(C)O)c(O)c1 (centres undefined)
inactive: activation [1] 3.82% | Potency [2] | Potency [3]

O=C1NC(Cc2ccccc2)C(=O)N2CCCC12 (centres undefined)
inactive: activation [1] -16.8% | Potency [2] | Potency [3]

COC(=O)CC(O)C1OC(c2ccccc2)C(O)C1O (centres undefined)
inactive: activation [1] -2.29% | Potency [2] | Potency [3]

CC(=O)OCC1OC(O[C@H]2CC[C@@]3(C)C(CC[C@]4(C)C3CC=C3[C@@H]5CC(C)(C)CC[C@]5(C(=O)O)CC[C@]34C)[C@]2(C)CO)C(O)C(O)C1OC1OC(C)C(O)C(OC2OCC(O)C(O)C2O)C1O (some centres undefined)
inactive: activation [1] -6.11% | Potency [2] | Potency [3]

CC(C)=CCC/C(C)=C/CC/C(C)=C/COC1OC(COC2OCC(OC3OCC(O)C(O)C3O)C(O)C2O)C(O)C(OC2OC(C)C(OC3OC(C)C(OC4OCC(OC5OC(C)C(O)C(O)C5O)C(O)C4O)C(O)C3O)C(O)C2O)C1O (centres undefined)
inactive: activation [1] 4.58% | activity change, negative = inhibition [2] 7.18% [at 11.2 µM] | activity change, negative = inhibition [3] -4.87% [at 11.2 µM]

CC(=O)/C=C/C1(O)C(C)CC(O[C@@H]2O[C@H](CO)[C@@H](O)[C@H](O)[C@H]2O)CC1(C)C (some centres undefined)
inactive: activation [1] 2.68% | Potency [2] | Potency [3]
